In PubChem BioAssay (EPA / NIEHS):
Several values for one entry are separate records, joined by “and”; a condition that tells them apart may be missing. Equal entries are not always repeated. More than one record can exist for a structure, and the calls need not agree. Activity calls are given as the source filed them. The calls were made as follows: active = hit-call score of the fitted dose curve at least 0.9, where 1 is the maximum; inactive = score below 0.9.

Read-out: Interleukin-8 (IL8), CXCL8 (gene 3576)
Assay: BSK_hDFCGF_IL8: BioMAP Diversity Plus: hDFCGF Assay for Interleukin-8 (IL8) Biomarker Activity (AID 2283058)
Settings: primary human foreskin fibroblasts; actives raise or lower the signal
Method in brief: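 ELISA read-out of IL-8 from primary human foreskin fibroblast cultures taken 24 h after dosing; values are bidirectional fits relative to DMSO vehicle.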
In the case of `Nc1ccc(-c2ccc(N)c(N)c2)cc1N`, the outcome is reported as “inactive”.
With `O=c1[nH]c(Cl)c(Cl)cc1Cl` the outcome was “inactive”.
In the case of `O=C(O)CCCc1ccc(N(CCCl)CCCl)cc1`, the outcome is reported as “inactive”.
For `COC(C)(C)CCC[C@H](C)C/C=C/C(C)=C/C(=O)OC(C)C`, the outcome was “inactive”.
For `O=P1(NCCCl)OCCCN1CCCl` (stereo not given), the outcome was “inactive”.
For `O=S(=O)(c1ccccc1)c1ccccc1`, the outcome was “inactive”.
For `Clc1ccc(-c2ccccc2)cc1`, the outcome was “inactive”.
For `Oc1cc(Cl)ccc1Cl`, the outcome was “inactive”.

Read-out: not listed separately
Assay: BSK_hDFCGF_Proliferation: Cell Proliferation Assessment in the BioMAP Diversity Plus: hDFCGF Assay (AID 2283059);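 also: curves fitted for both rise and fall of signal versus DMSO baseline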
Settings: primary human foreskin fibroblasts
Method in brief: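 Primary human foreskin fibroblasts, sub-confluent; […]; 10% TCA fix, 0.1% SRB stain, A560 total protein. Gain/loss fitted bidirectionally vs DMSO control.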
For `Nc1ccc(-c2ccc(N)c(N)c2)cc1N`, the outcome was “inactive”.
For `O=c1[nH]c(Cl)c(Cl)cc1Cl`, the outcome was “inactive”.
For `O=C(O)CCCc1ccc(N(CCCl)CCCl)cc1`, the AC50 was 6.32 µM (active) and 5.54 µM (active).
For `COC(C)(C)CCC[C@H](C)C/C=C/C(C)=C/C(=O)OC(C)C`, the AC50 was 31.2 µM (active).
In the case of `O=P1(NCCCl)OCCCN1CCCl` (stereo not given), the outcome is reported as “inactive”.
In the case of `O=S(=O)(c1ccccc1)c1ccccc1`, the outcome is reported as “inactive”.
With `Clc1ccc(-c2ccccc2)cc1` the outcome was “inactive”.
For `Oc1cc(Cl)ccc1Cl`, the outcome was “inactive”.

Read-out: Macrophage colony-stimulating factor (MCSF), CSF1 (gene 1435)
Assay: BSK_hDFCGF_MCSF: BioMAP Diversity Plus: hDFCGF Assay for Macrophage colony-stimulating factor (MCSF) Biomarker Activity (AID 2283060)
Settings: primary human foreskin fibroblasts; actives raise or lower the signal
Method in brief: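 ELISA read-out of M-CSF in human dermal foreskin fibroblast cultures, 24 h after chemical dosing; gain or loss of signal fitted bidirectionally relative to DMSO baseline.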
In the case of `Nc1ccc(-c2ccc(N)c(N)c2)cc1N`, the AC50 is reported as 16.1 µM (active).
In the case of `O=c1[nH]c(Cl)c(Cl)cc1Cl`, the outcome is reported as “inactive”.
In the case of `O=C(O)CCCc1ccc(N(CCCl)CCCl)cc1`, the outcome is reported as “inactive” and the AC50 is reported as 16.6 µM (active).
In the case of `COC(C)(C)CCC[C@H](C)C/C=C/C(C)=C/C(=O)OC(C)C`, the AC50 is reported as 22.7 µM (active).
For `O=P1(NCCCl)OCCCN1CCCl` (stereo not given), the outcome was “inactive”.
In the case of `O=S(=O)(c1ccccc1)c1ccccc1`, the outcome is reported as “inactive”.
With `Clc1ccc(-c2ccccc2)cc1` the outcome was “inactive”.
For `Oc1cc(Cl)ccc1Cl`, the outcome was “inactive”.

Read-out: TIMP metallopeptidase inhibitor 1 (TIMP1), TIMP1 (gene 7076)
Assay: BSK_hDFCGF_TIMP1: BioMAP Diversity Plus: hDFCGF Assay for TIMP metallopeptidase inhibitor 1 (TIMP1) Biomarker Activity (AID 2283062)
Settings: primary human foreskin fibroblasts; actives raise or lower the signal
Method in brief: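 ELISA readout of TIMP-1 from human dermal foreskin fibroblast cultures 24 h post-dosing. Curves were fitted in both directions against DMSO baseline, with SRB total-protein staining in parallel cultures as a cytotoxicity check.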
In the case of `Nc1ccc(-c2ccc(N)c(N)c2)cc1N`, the outcome is reported as “inactive”.
With `O=c1[nH]c(Cl)c(Cl)cc1Cl` the outcome was “inactive”.
For `O=C(O)CCCc1ccc(N(CCCl)CCCl)cc1`, the outcome was “inactive”.
For `COC(C)(C)CCC[C@H](C)C/C=C/C(C)=C/C(=O)OC(C)C`, the AC50 was 29.8 µM (active).
In the case of `O=P1(NCCCl)OCCCN1CCCl` (stereo not given), the outcome is reported as “inactive”.
For `O=S(=O)(c1ccccc1)c1ccccc1`, the outcome was “inactive”.
With `Clc1ccc(-c2ccccc2)cc1` the outcome was “inactive”.
With `Oc1cc(Cl)ccc1Cl` the outcome was “inactive”.

Read-out: Monokine induced gamma interferon (MIG), CXCL9 (gene 4283)
Assay: BSK_hDFCGF_MIG: BioMAP Diversity Plus: hDFCGF Assay for Monokine induced gamma interferon (MIG) Biomarker Activity (AID 2283063)
Settings: primary human foreskin fibroblasts; actives raise or lower the signal
Method in brief: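 Fibroblasts (human foreskin, primary) dosed, 24 h, MIG by ELISA; fit bidirectional vs DMSO.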
With `Nc1ccc(-c2ccc(N)c(N)c2)cc1N` the outcome was “inactive”.
In the case of `O=c1[nH]c(Cl)c(Cl)cc1Cl`, the outcome is reported as “inactive”.
For `O=C(O)CCCc1ccc(N(CCCl)CCCl)cc1`, the outcome was “inactive”.
In the case of `COC(C)(C)CCC[C@H](C)C/C=C/C(C)=C/C(=O)OC(C)C`, the AC50 is reported as 33.2 µM (active).
With `O=P1(NCCCl)OCCCN1CCCl` (stereo not given) the outcome was “inactive”.
For `O=S(=O)(c1ccccc1)c1ccccc1`, the outcome was “inactive”.
With `Clc1ccc(-c2ccccc2)cc1` the outcome was “inactive”.
With `Oc1cc(Cl)ccc1Cl` the outcome was “inactive”.

Read-out: Matrix Metallopeptidase 1 (MMP1), MMP1 (gene 4312)
Assay: BSK_hDFCGF_MMP1: BioMAP Diversity Plus: hDFCGF Assay for Matrix Metallopeptidase 1 (MMP1) Biomarker Activity (AID 2283064)
Settings: primary human foreskin fibroblasts; actives raise or lower the signal
Method in brief: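 Human foreskin fibroblasts exposed to chemical for 24 h; MMP1 detected by ELISA, with DMSO as baseline for bidirectional fitting.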
With `Nc1ccc(-c2ccc(N)c(N)c2)cc1N` the outcome was “inactive”.
For `O=c1[nH]c(Cl)c(Cl)cc1Cl`, the outcome was “inactive”.
For `O=C(O)CCCc1ccc(N(CCCl)CCCl)cc1`, the outcome was “inactive”.
For `COC(C)(C)CCC[C@H](C)C/C=C/C(C)=C/C(=O)OC(C)C`, the AC50 was 32.5 µM (active).
For `O=P1(NCCCl)OCCCN1CCCl` (stereo not given), the outcome was “inactive”.
For `O=S(=O)(c1ccccc1)c1ccccc1`, the outcome was “inactive”.
For `Clc1ccc(-c2ccccc2)cc1`, the outcome was “inactive”.
With `Oc1cc(Cl)ccc1Cl` the outcome was “inactive”.

Read-out: Plasminogen activator inhibitor-1 (PAI1), SERPINE1 (gene 5054)
Assay: BSK_hDFCGF_PAI1: BioMAP Diversity Plus: hDFCGF Assay for Plasminogen activator inhibitor-1 (PAI1) Biomarker Activity (AID 2283066)
Settings: primary human foreskin fibroblasts; actives raise or lower the signal
Method in brief: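 Fibroblasts from human foreskin were treated with test chemical. After 24 h, PAI-1 was measured by ELISA. Activity was fitted in both directions relative to DMSO.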
With `Nc1ccc(-c2ccc(N)c(N)c2)cc1N` the outcome was “inactive”.
With `O=c1[nH]c(Cl)c(Cl)cc1Cl` the outcome was “inactive”.
In the case of `O=C(O)CCCc1ccc(N(CCCl)CCCl)cc1`, the outcome is reported as “inactive”.
In the case of `COC(C)(C)CCC[C@H](C)C/C=C/C(C)=C/C(=O)OC(C)C`, the AC50 is reported as 28.4 µM (active).
In the case of `O=P1(NCCCl)OCCCN1CCCl` (stereo not given), the outcome is reported as “inactive”.
With `O=S(=O)(c1ccccc1)c1ccccc1` the outcome was “inactive”.
With `Clc1ccc(-c2ccccc2)cc1` the outcome was “inactive”.
For `Oc1cc(Cl)ccc1Cl`, the outcome was “inactive”.

Read-out: Intercellular Adhesion Molecule 1 (ICAM1), ICAM1 (gene 3383)
Assay: BSK_KF3CT_ICAM1: BioMAP Diversity Plus: KF3CT Assay for Intercellular Adhesion Molecule 1 (ICAM1) Biomarker Activity (AID 2283067)
Settings: primary human keratinocytes with fibroblasts; actives raise or lower the signal
Method in brief: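 ELISA readout of ICAM-1; KF3CT human skin co-culture (keratinocytes + foreskin fibroblasts), 24 h post-dose; gain/loss fit vs DMSO baseline.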
With `O=c1[nH]c(Cl)c(Cl)cc1Cl` the outcome was “inactive”.
In the case of `O=C(O)CCCc1ccc(N(CCCl)CCCl)cc1`, the AC50 is reported as 20 µM (active).
In the case of `COC(C)(C)CCC[C@H](C)C/C=C/C(C)=C/C(=O)OC(C)C`, the outcome is reported as “inactive”.
With `O=P1(NCCCl)OCCCN1CCCl` (stereo not given) the outcome was “inactive”.
For `O=S(=O)(c1ccccc1)c1ccccc1`, the outcome was “inactive”.
For `Clc1ccc(-c2ccccc2)cc1`, the outcome was “inactive”.
With `Oc1cc(Cl)ccc1Cl` the outcome was “inactive”.

Read-out: Interferon-gamma inducible Protein 10 (IP10), CXCL10 (gene 3627)
Assay: BSK_KF3CT_IP10: BioMAP Diversity Plus: KF3CT Assay for Interferon-gamma inducible Protein 10 (IP10) Biomarker Activity (AID 2283068)
Settings: primary human keratinocytes with fibroblasts; actives raise or lower the signal
Method in brief: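 In a primary skin co-culture of keratinocytes and fibroblasts, IP-10 is quantified by ELISA at 24 h after dosing. SRB staining of parallel wells monitors overt toxicity. Curves are fitted both directions against DMSO.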
In the case of `Nc1ccc(-c2ccc(N)c(N)c2)cc1N`, the outcome is reported as “inactive”.
In the case of `O=c1[nH]c(Cl)c(Cl)cc1Cl`, the outcome is reported as “inactive”.
For `O=C(O)CCCc1ccc(N(CCCl)CCCl)cc1`, the AC50 was 31.9 µM (active) and 36.2 µM (active).
With `COC(C)(C)CCC[C@H](C)C/C=C/C(C)=C/C(=O)OC(C)C` the AC50 was 33.6 µM (active).
In the case of `O=P1(NCCCl)OCCCN1CCCl` (stereo not given), the outcome is reported as “inactive”.
In the case of `O=S(=O)(c1ccccc1)c1ccccc1`, the outcome is reported as “inactive”.
For `Clc1ccc(-c2ccccc2)cc1`, the outcome was “inactive”.
For `Oc1cc(Cl)ccc1Cl`, the outcome was “inactive”.

Read-out: not listed separately
Assay: BSK_KF3CT_SRB: Viability Assessment in the BioMAP Diversity Plus: KF3CT Assay (AID 2283069);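 also: read 24 h after compound addition; fitted for both signal gain and loss against DMSO baseline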
Settings: primary human keratinocytes with fibroblasts
Method in brief: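 Overt cytotoxicity is assessed as total protein by sulforhodamine B staining in parallel human skin co-cultures at 24 h after dosing. DMSO serves as negative control and baseline.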
With `Nc1ccc(-c2ccc(N)c(N)c2)cc1N` the outcome was “inactive”.
In the case of `O=c1[nH]c(Cl)c(Cl)cc1Cl`, the outcome is reported as “inactive”.
With `O=C(O)CCCc1ccc(N(CCCl)CCCl)cc1` the outcome was “inactive”.
With `COC(C)(C)CCC[C@H](C)C/C=C/C(C)=C/C(=O)OC(C)C` the outcome was “inactive”.
In the case of `O=P1(NCCCl)OCCCN1CCCl` (stereo not given), the outcome is reported as “inactive”.
In the case of `O=S(=O)(c1ccccc1)c1ccccc1`, the outcome is reported as “inactive”.
In the case of `Clc1ccc(-c2ccccc2)cc1`, the outcome is reported as “inactive”.
For `Oc1cc(Cl)ccc1Cl`, the outcome was “inactive”.
